Data on 28 compounds can be found in the supplement of paper PMC6522484.

The test system of assay [1] is DLD1. The experiment in a line: cell viability (CellTiter-Glo) relative to plate median (fraction of plate median); higher = more viable cells. The note with it: 5 µM; treatment time 24 h; reporter: 7TFP. In a few lines:
(§1)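 On parallel plates, a Tecan F500 reader recorded either firefly luciferase or CellTiterGlo luminescence. The plates held colorectal cancer cells stably transduced with lentiviral TCF/Wnt firefly luciferase reporters (7TFP or TCF4/Wnt), seeded in 384-well format and treated 24 h later with library compounds at a final 5 µM for 24 h. Per-well signals were normalised to the plate median (webcellHTS2, additive, no log transformation), and two independent replicates were averaged.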
(ATP-based viability assays read luminescence as a measure of living cells.)

The next assay deals with HCT116. The assay is described as above. As to conditions: 5 µM; treatment time 24 h; reporter: TCF4/Wnt. In a few lines:
as §1

Assay [2] has as its system SW480. The assay is described as above. The note with it: 5 µM; treatment time 24 h; reporter: 7TFP. In a few lines:
as §1

Assay [3] deals with DLD1. The experiment in a line: TCF/Wnt firefly luciferase reporter signal relative to plate median (fraction of plate median); higher = higher Wnt reporter signal. As to conditions: 5 µM; treatment time 24 h; reporter: 7TFP. In a few lines: as §1
The test system of assay [4] is SW480. The description is as above. As to conditions: 5 µM; treatment time 24 h; reporter: 7TFP. In a few lines:
as §1

SMILES strings stand for the structures. Several values for one entry are separate records, joined by “and”; a condition that tells them apart may be missing. Identical values can stand only once. ± gives the standard deviation of the averaged measurements.

With `NNc1nncc2ccccc12`, the cell viability with DLD1 [1] came to 1.055 ± 0.0071; with HCT116, 1.06 ± 0.057; in the assay with SW480 [2] it was 1.055 ± 0.0071. The “TCF/Wnt firefly luciferase reporter signal” value with DLD1 [3] is 1.23 ± 0.25; in the assay on SW480 [4], 1.28 ± 0.17.
With `CC(=O)O[C@@H]1CC2C(C)(C)C(=O)C3OC3[C@]2(C)C2CC[C@@]3(C)[C@H](c4ccoc4)OC(=O)C4OC43[C@@]21C` (stereo not given in full), the cell viability with DLD1 [1] stood at 1.06 ± 0.014; in the assay on HCT116 it was 1.1 ± 0.085; with SW480 [2] it was 1.02 ± 0.035. In addition, the results for the “TCF/Wnt firefly luciferase reporter signal” value in the assay on DLD1 [3] and in the assay on SW480 [4] were 1.02 ± 0.057 and 0.864 ± 0.078, respectively.
In the same order, the values of `O=C(O)c1cc(O)c(O)c(O)c1` are 0.906 ± 0.059, 0.955 ± 0.093, 1 ± 0.08, 1.11 ± 0.17 and 1.03 ± 0.17.
For `COc1ccc(-c2cc(=O)c3ccccc3o2)cc1OC`, the cell viability in the assay with DLD1 [1] was found to be 1.07 ± 0.05; in the assay on HCT116, 1.01; in the assay on SW480 [2], 1.06 ± 0.057. Besides, the “TCF/Wnt firefly luciferase reporter signal” value with DLD1 [3] was found to be 0.906 ± 0.0099; in the assay with SW480 [4], 1.03 ± 0.035.
In the case of `CC(C)c1c(O)ccc2c1CCC1[C@@](C)(C=O)CCC[C@]21C` (stereo not given in full), the cell viability was found to be 1.03 ± 0.021 with DLD1 [1], 1.01 ± 0.031 in the assay with HCT116 and 0.965 ± 0.04 in the assay with SW480 [2]. The “TCF/Wnt firefly luciferase reporter signal” value with DLD1 [3] is 1.03 ± 0.014; in the assay on SW480 [4] it was 1.08 ± 0.028.
In the same order, the values of `C[C@H](N)[C@H](O)c1cccc(O)c1` are 0.955 ± 0.052, 0.997 ± 0.075, 1.06 ± 0.035, 0.918 ± 0.074 and 0.915 ± 0.0071.
`CC(C)(Oc1ccc(C2CC2(Cl)Cl)cc1)C(=O)O` (stereo not given): the cell viability with DLD1 [1] amounted to 1.06 ± 0.05; in the assay on HCT116 it was 0.968 ± 0.074; in the assay on SW480 [2] it was 1.06 ± 0.014. Moreover, the results for the “TCF/Wnt firefly luciferase reporter signal” value in the assay on DLD1 [3] and with SW480 [4] were 0.943 ± 0.18 and 0.963 ± 0.17, respectively.
Consider `CC(C(=O)O)c1cccc(Oc2ccccc2)c1` (stereo not given), for which the cell viability in the assay on DLD1 [1] is 0.968 ± 0.088; in the assay with HCT116, 0.98 ± 0.0057; in the assay with SW480 [2], 0.988 ± 0.06. Moreover, the “TCF/Wnt firefly luciferase reporter signal” value in the assay on DLD1 [3] stood at 1.04 ± 0.085; with SW480 [4], 1.11 ± 0.042.
In the same order, the values of `COc1ccc(-c2cc(=O)c3c(O)cc(O[C@@H]4O[C@H](CO[C@@H]5O[C@@H](C)[C@H](O)[C@@H](O)[C@H]5O)[C@@H](O)[C@H](O)[C@H]4O)cc3o2)cc1O` are 0.999 ± 0.03, 1.06 ± 0.12, 0.96 ± 0.013, 1.06 ± 0.13 and 1.04 ± 0.021.
On the same counts, the results for `CN(C)CCN(Cc1cccs1)c1ccccn1` are 1.08 ± 0.028, 1.04 ± 0.18, 1 ± 0.015, 1.01 ± 0.056 and 1.03 ± 0.028.
For the compound `COCCCOc1cc(C[C@@H](C[C@H](NC(=O)OC(C)(C)C)[C@@H]2C[C@@H](C(C)C)C(=O)O2)C(C)C)ccc1OC` [Borrelidin derivative (C30H49NO7)], the cell viability was 1.01 ± 0.072 in the assay with DLD1 [1], 0.995 ± 0.036 in the assay with HCT116 and 0.959 ± 0.025 in the assay on SW480 [2]. The “TCF/Wnt firefly luciferase reporter signal” value in the assay with DLD1 [3] was determined as 0.963 ± 0.12; in the assay on SW480 [4] it was 0.9975 ± 0.0035.
On the same counts, the results for `COC(=O)C1=C(C)NC(C)=C(C(=O)OC)C1c1ccccc1[N+](=O)[O-]` are 1.05 ± 0.14, 0.995 ± 0.11, 1.06 ± 0.028, 1.04 ± 0.11 and 1.06 ± 0.078.
In the same order, the values of `COc1cc2occ(-c3ccc(O)cc3)c(=O)c2cc1O` [Kakkatin] are 1.04 ± 0.028, 1.06 ± 0.14, 1.01 ± 0.044, 1.22 ± 0.028 and 1.09 ± 0.064.
For the compound `CC(C)=CCOc1cc2oc(=O)ccc2cc1O`, the cell viability in the assay with DLD1 [1] came to 1.08 ± 0.014; in the assay with HCT116 it was 1.19 ± 0.11; with SW480 [2], 1.04 ± 0.028. Besides, the “TCF/Wnt firefly luciferase reporter signal” value with DLD1 [3] was found to be 1.005 ± 0.0071; in the assay with SW480 [4], 1.07 ± 0.064.
In the same order, the values of `C[C@@H]1CC[C@@]2(OC1)O[C@H]1C[C@H]3[C@@H]4CC=C5C[C@@H](O)CC[C@]5(C)[C@H]4CC[C@]3(C)[C@H]1[C@@H]2C` are 1.01 ± 0.14, 0.973 ± 0.025, 0.93 ± 0.046, 0.89 ± 0.063 and 0.998 ± 0.06.
On the same counts, the results for `C=C(C)[C@H]1C(=O)[C@H]2O[C@@]2(C)C(=O)[C@@H](O)[C@H](C(=C)C)CCC2=C[C@H]1OC2=O` [bipinnapterolide A] are 1.17 ± 0.071, 1.04 ± 0.092, 1.01 ± 0.033, 0.971 ± 0.042 and 0.913 ± 0.12.
On the same counts, the results for `CC[C@H]1OC(=O)C[C@@H](O)[C@H](C)[C@@H](O[C@@H]2O[C@H](C)[C@@H](O)[C@H](N(C)C)[C@H]2O)[C@@H](CCN2C[C@H](C)C[C@H](C)C2)C[C@@H](C)C(=O)/C=C/C(C)=C/[C@@H]1CO[C@@H]1O[C@H](C)[C@@H](O)[C@@H](OC)[C@H]1OC` are 0.981 ± 0.041, 1.1 ± 0.05, 0.972 ± 0.021, 1.02 ± 0.077 and 1.09 ± 0.064.
As for `O=C(OCc1ccccc1)c1ccccc1`, the cell viability in the assay with DLD1 [1] was found to be 1.03 ± 0.035; with HCT116, 0.996 ± 0.062; with SW480 [2], 0.928 ± 0.029. Also, the “TCF/Wnt firefly luciferase reporter signal” value is 0.954 ± 0.14 in the assay with DLD1 [3] and 0.999 ± 0.1 in the assay with SW480 [4].
In the same order, the values of `C[N+]1(C)C[C@H](O)C[C@H]1C(=O)[O-]` are 1.03 ± 0.014, 0.985 ± 0.035, 0.967 ± 0.0099, 1.06 ± 0.035 and 0.869 ± 0.025.
On the same counts, the results for `C=C[C@@]1(C)CC(=O)[C@@]2(O)[C@](C)(O1)[C@@H](O)[C@@H](O)C1C(C)(C)CC[C@H](O)[C@@]12C` (stereo not given in full) are 0.9975 ± 0.0035, 0.96 ± 0.051, 1.02 ± 0.014, 0.923 ± 0.042 and 0.976 ± 0.13.
On the same counts, the results for `CC(=O)OCC[N+](C)(C)C` are 0.987 ± 0.15, 0.998 ± 0.059, 0.982 ± 0.014, 1.01 ± 0.023 and 0.992 ± 0.012.
As to `CC1CCC(NC(=O)N(CCCl)N=O)CC1` (stereo not given), the cell viability worked out at 1.01 ± 0.059 in the assay on DLD1 [1], 1.02 ± 0.071 with HCT116 and 1.015 ± 0.0071 in the assay with SW480 [2]. For the same compound, the “TCF/Wnt firefly luciferase reporter signal” value in the assay on DLD1 [3] worked out at 1.08 ± 0.035; with SW480 [4], 1.16 ± 0.028.
Take `C[C@@H]1CC[C@H]2C(C(=O)O)=C[C@@H]3[C@@H](O)C(C)(C)C[C@@]132` [Pentalenic acid]: the values for the cell viability with DLD1 [1], with HCT116 and in the assay on SW480 [2] were 0.966 ± 0.019, 0.941 ± 0.016 and 1.02 ± 0.042, respectively. The “TCF/Wnt firefly luciferase reporter signal” value with DLD1 [3] was 0.794 ± 0.13; in the assay on SW480 [4] it was 0.98 ± 0.16.
Take `CN[C@@H]1[C@H](O)[C@H](NC)[C@H]2O[C@@]3(O)C(=O)C[C@@H](C)O[C@H]3O[C@@H]2[C@H]1O`: the cell viability in the assay on DLD1 [1] was 1.04 ± 0.08; in the assay with HCT116 it was 1.004 ± 0.0085; with SW480 [2], 0.978 ± 0.025. In addition, the “TCF/Wnt firefly luciferase reporter signal” value turned out to be 1.24 ± 0.18 in the assay on DLD1 [3] and 1.09 ± 0.13 in the assay on SW480 [4].
On the same counts, the results for `CC1(C)O[C@@H]2C[C@H]3[C@@H]4C[C@H](F)C5=CC(=O)C=C[C@]5(C)[C@H]4[C@@H](O)C[C@]3(C)[C@]2(C(=O)CO)O1` are 0.996 ± 0.0057, 1.03 ± 0.055, 0.978 ± 0.0042, 0.928 ± 0.0085 and 1.03 ± 0.067.
On to `Oc1cc(O)c2c(c1)O[C@H](c1ccc(O)c(O)c1)[C@H](O)C2`, for which the cell viability with DLD1 [1] is 0.953 and 0.936; in the assay on HCT116 it was 1.03 and 0.956; in the assay on SW480 [2], 1.01 and 1.06. Moreover, the “TCF/Wnt firefly luciferase reporter signal” value was 0.934 and 1.07 in the assay on DLD1 [3]; 0.985 and 1.08 with SW480 [4].
Consider `Cn1cnc([N+](=O)[O-])c1Sc1ncnc2[nH]cnc12`, for which the values for the cell viability in the assay on DLD1 [1], in the assay with HCT116 and with SW480 [2] were 0.95 ± 0.018, 1.02 ± 0.054 and 1.13 ± 0.057, respectively. Also, the “TCF/Wnt firefly luciferase reporter signal” value in the assay with DLD1 [3] was 1.03 ± 0.078; with SW480 [4], 0.965 ± 0.034.
In the same order, the values of `COC1=C(O)C(=O)c2c(cc3oc(C(C)=O)c(O)c3c2O)C1=O` are 1.03 ± 0.055, 1.07 ± 0.064, 0.985 ± 0.064, 1.05 ± 0.11 and 0.949 ± 0.027.
